From PubChem BioAssay (Tox21)
Inconclusive results are not listed. Values without a mark were called inactive. Activity calls are given as the source filed them. Calls come from the whole dose curve.

assay: qHTS assay to identify small molecule agonists of the progesterone receptor (PR) signaling pathway - cell viability counter screen (AID 1346799); conditions: PR-UAS-bla HEK293T viability, CellTiter-Glo luminescence, 16 h; series mostly up to 92.4 µM; activity change, negative = cytotoxicity: at the top concentration; note: nearly all actives have a fitted effect of over 45% in size
Source text: National Center for Advancing Translational Sciences [NCATS]
NIH Chemical Genomics Center [NCGC]
U.S. Environmental Protection Agency [EPA]
National Institutes of Environmental Health Sciences [NIEHS]
National Toxicology Program [NTP]
U.S. Food and Drug Administration [FDA]
Progesterone receptor (PR), a nuclear hormone receptor, plays an important role in development, metabolic homeostasis and reproduction. It is activated by the steroid hormone progesterone. Endocrine disrupting chemicals (EDCs) and their interactions with steroid hormone receptors like PR causes disruption of normal endocrine function. To identify the compounds that stimulate PR signaling, a PR-UAS-bla GripTite cell line i.e. PR-UAS-bla HEK293T (Invitrogen, Carlsbad, CA, USA) containing a beta-lactamase reporter gene under the control of an UAS response element was used to screen Tox21 10K compound library. The cytotoxicity of the Tox21 compound library against the PR-bla cell line was tested in parallel by measuring the cell viability using CellTiter-Glo assay in the same wells.
Tox21 Assay Protocol Summary:
PR-UAS-bla HEK293T cells were dispensed at 3,000 cells/5 uL of assay medium containing 2% charcoal stripped FBS per well into black wall/clear-bottom 1536-well plates using a Multidrop Combi (ThermoFisher Scientific, Waltham, MA) dispenser. After the assay plates were incubated at a 37C and 5% CO2 for 6 hr, 23 nL of compounds dissolved in DMSO, positive controls or DMSO only was transferred to the assay plate by a Pintool station (Kalypsys, San Diego, CA). The plates were incubated at 37C and 5% CO2 for 16 hr. Then 1 uL of LiveBLAzer B/G FRET substrate was added using a Flying Reagent Dispenser (FRD, Aurora Discovery, San Diego, CA), the plates were incubated at room temperature for 2 hours, and fluorescence intensity was measured by an Envision plate reader (PerkinElmer, Shelton, CT). For cell viability readout that measures cytotoxicity, 4 uL/well of CellTiter-Glo reagent was added into the assay plates using a FRD. After 30 min incubation at room temperature, the luminescence intensity in the plates was measured using a ViewLux (PerkinElmer) plate reader.
% is set by controls: 0 for no effect and ±100 for the full control effect; potency is the fitted concentration of half-maximal effect.

SMILES	activity change, negative = cytotoxicity	Potency
Cn1c(NCCN(CCO)CCCc2ccc([N+](=O)[O-])cc2)cc(=O)n(C)c1=O	0% [at 42.5 µM]	–
C1CCC2OC2C1 (stereo not given)	-18.5%	–
Nc1nc(N)c2nc(CNc3ccc(C(=O)N[C@@H](CCC(=O)O)C(=O)O)cc3)cnc2n1	-26.5%	–
Cc1ccc(C)o1	12.3%	–
CC(C)=CCCC(C)CC=O (stereo not given)	-1.88%	–
CC(=O)N(O)CCCCCNC(=O)CCC(=O)N(O)CCCCCNC(=O)CCC(=O)N(O)CCCCCN	-8.06% [at 42.5 µM]	–
CCCCCCCC/C=C\CCCCCCCC(N)=O	18.5%	–
CCCCCOC(=O)COc1cc(N2C(=O)C3=C(CCCC3)C2=O)c(F)cc1Cl	-3.35%	–
NCc1ccccc1	-1.22%	–
CCCCCCCCCC(=O)OCC	-4.33%	–
Cc1cc(NC(=O)C(=O)O)cc(C)c1Oc1ccc(O)c2c1CCC2	0.857%	–
CCOc1ccc(NC(=O)CC(C)=O)cc1	-12%	–
Cc1c(Cn2ccnc2)c2ccccc2n1CCC(=O)O	1.12% [at 42.5 µM]	–
COCCOCCOCCOCCOC	–	21.7 µM (active)
N=C(N=C(N)N)N1CCOCC1	7.4% [at 42.5 µM]	–
Oc1ccc(C(O)CNCCCCCCNCC(O)c2ccc(O)c(O)c2)cc1O (stereo not given)	-0.85% [at 42.5 µM]	–
O=S(=O)(O)c1ccc(O)c2ncccc12	28%	–
O=C(NN1CCCC1)NS(=O)(=O)c1ccc(Cl)cc1	1.35% [at 42.5 µM]	–
Cc1occc1S	5.88%	–
COc1ccc(OC)c(OC)c1	-3.04%	–

SMILES	activity change, negative = cytotoxicity	Potency
N#CCCNCCC#N	0.406%	–
CC(=O)Nc1ccc(/C=N/NC(N)=S)cc1	-2.82% [at 42.5 µM]	–
CCCCCC(CO)CCC (stereo not given)	-14.8%	–
CN(C)C/C=C(/c1ccc(Br)cc1)c1cccnc1	0% [at 42.5 µM]	–
CC[C@H](C)[C@H](N)C(=O)O	-1.95% [at 42.5 µM]	–
CCOC(=O)CC(=O)c1cc(F)c(Cl)nc1Cl	6.48%	–
CCN(CC)CCOC(=O)C1(c2ccccc2)CCCC1	-14.7% [at 42.5 µM]	–
O=C(Nc1ccccc1)OCC(CN1CCCCC1)OC(=O)Nc1ccccc1 (stereo not given)	-19.2% [at 42.5 µM]	–
CCCCCc1ccc(N)cc1	4.88%	–
CCCC[C@H]1CN(CC2CCOCC2)C(=O)OC12CCN(C1(C)CCN(C(=O)c3c(C)ncnc3C)CC1)CC2	-6.84%	–
S=C(S)NCCNC(=S)S	-2.45%	–
CCCC(=O)OCC	-29.7%	–
N[C@H]1C(O)O[C@H](CO)[C@H](O)[C@@H]1O (stereo not given in full)	10.9%	–
CC1(C)[C@H]2CC[C@]1(C)[C@H](O)C2	8.3%	–
O=c1[nH]cnc2ccccc12	10.8%	–
N#Cc1c(F)cccc1F	0.504%	–
Cc1ccc(C(=O)C(C)CN2CCCCC2)cc1 (stereo not given)	0.0138% [at 42.5 µM]	–
Cn1c(N)nc2nc[nH]c2c1=O	0%	–
CN(C)CC[C@@H](c1ccc(Br)cc1)c1ccccn1	-6.61% [at 42.5 µM]	–
CC(C)c1ccccc1C(C)C	5.13%	–
